The list is not random: actives were taken first. Their share in the collection is about 6.8%.
PINK1 expr mod – A Quantitative High throughput Screen to Identify Chemical Modulators of PINK1 Expression; 410,000 tested, 0.2% active; Potency, µM (titrated, usually from 76.6 µM), for the others: at the highest dose activation (PINK1 increase), most hits filed as activators; PINK1 immunofluorescence, high-content cytometry, 24 h; active = well fitted activation curve with a large enough effect; inconclusive = small, poorly fitted or top-dose-only effect; cell line not stated here; note: % of control where 0% means no effect; nearly all actives have a fitted effect of over 65% in size
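Stable cell line treated 24 h with compounds at 5 concentrations (CCCP controls), then fixed and immunostained for PINK1 plus nuclear and cell stains; PINK1 immunofluorescence quantified by laser-scanning microplate cytometry.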
MCF10A rereplic – A quantitative high throughput screen for small molecules that induce DNA re-replication in MCF 10a normal breast cells; 350,000 tested, 2.9% active; AID 624296, 2012; Potency, µM (top dose mostly 46.1 µM), for inactives: at the top dose activity, positive = re-replication, actives largely listed as activators; MCF 10A DNA re-replication, Hoechst nuclear intensity, 48 h; note: % of control where 0% means no effect; nearly all actives have a fitted effect of over 50% in size
TSG101-PTAP inh – qHTS Assay for Iinhibitors of HIV-1 Budding by Blocking the Interaction of PTAP/TSG101. Tumor susceptibility gene 101 protein (Homo sapiens), Q99816. Fluorescence polarization, FITC-PTAP peptide / Tsg101 binding. Potency, µM (top dose mostly 115 µM), without a hit: top-dose activity change, negative = inhibition, actives largely listed as inhibitors. 340,000 tested, under 10 active; active = well fitted inhibition curve with a large enough effect in the main read-out, with a control signal flat, not every such curve was filed as active; inconclusive = small, poorly fitted or top-dose-only effect, or effect the other way, or a change in a side signal; inactive = no such curve, though single readings can be large or run the other way; note: % of control where 0% means no effect
Target sequence (Q99816 whole entry, looked up): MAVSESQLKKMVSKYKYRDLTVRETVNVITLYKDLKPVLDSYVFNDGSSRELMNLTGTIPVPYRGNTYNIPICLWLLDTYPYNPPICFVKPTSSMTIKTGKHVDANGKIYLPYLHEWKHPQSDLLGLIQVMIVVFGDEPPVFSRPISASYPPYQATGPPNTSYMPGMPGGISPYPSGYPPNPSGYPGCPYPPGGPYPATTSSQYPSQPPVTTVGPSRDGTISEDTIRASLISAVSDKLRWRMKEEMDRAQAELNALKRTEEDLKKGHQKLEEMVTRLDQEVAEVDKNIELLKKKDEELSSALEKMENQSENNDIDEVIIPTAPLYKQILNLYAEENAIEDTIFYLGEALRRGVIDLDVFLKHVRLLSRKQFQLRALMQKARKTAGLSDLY
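Steps: Tsg101 binding domain dispensed (10 uM final), compounds pinned in DMSO, FITC-labeled PTAP-motif peptide added (50 nM final); after 20 min binding at room temperature, polarization measured.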
SW480 rerep – A quantitative high throughput screen for small molecules that induce DNA re-replication in SW480 colon adenocarcinoma cells; AID 624297, 2012; 340,000 tested, 1.8% active; SW480 DNA re-replication, Hoechst DNA content imaging, 48 h; Potency, µM (top dose mostly 46.1 µM), without a hit: at the top dose re-replication activation, most hits filed as activators; note: % of control where 0% means no effect; nearly all actives have a fitted effect of over 55% in size
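DNA re-replication was detected as more nuclei of elevated Hoechst intensity after 48 hr exposure to compound (23 nL pinned per well of 250 cells).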
KB-3-1 tox – qHTS assay for MDR1-selective chemotherapeutics: Primary screen using the parental adenocarcinoma cell KB-3-1 | Potency, µM (doses to about 46.1 µM), hits mostly cytotoxic | 400,000 tested, 1.4% active | KB-3-1 viability, CellTiter-Glo ATP luminescence, 72 h; note: % is set by controls: 0 for no effect and ±100 for the full control effect; nearly all actives have a fitted effect of over 60% in size
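Luminescent ATP read-out (CellTiter-Glo) measures survival of drug-naive KB-3-1 cells after 72 h compound exposure at 37 °C. Titration series was screened from lowest to highest concentration, with DMSO vehicle plates as background controls.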
KB-V1 MDR tox – qHTS assay for MDR1-selective chemotherapeutics: Primary screen using the drug-selected MDR subline cells KB-V1 | KB-V1 MDR cells viability, CellTiter-Glo, 72 h | Potency, µM (highest dose often 46.1 µM), hits mostly cytotoxic | 400,000 tested, 3.4% active | AID 1347076, 2019; note: % is set by controls: 0 for no effect and ±100 for the full control effect; nearly all actives have a fitted effect of over 60% in size
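In this primary screen, KB-V1 cells overexpressing P-gp are incubated with library compounds (lowest to highest concentration) for 72 h at 37 degrees C before a luminescent ATP viability read.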
* marks the source's active call; other numbers are inactive results; i = inactive; ? = inconclusive; . = no result shown; [ ] = remark or other dose. Unless noted, calls come from the whole dose curve; as a rule, active = well fitted curve in the direction sought with a large enough effect; inconclusive = small, poorly fitted or top-dose-only effect, or another doubt; inactive = no such curve, though single readings can be large; an effect the other way counts as inactive or inconclusive. Potency is the fitted concentration of half-maximal effect.

SMILES	PINK1 expr mod	MCF10A rereplic	TSG101-PTAP inh	SW480 rerep	KB-3-1 tox	KB-V1 MDR tox
Cc1cc(NC(=O)CSc2[nH]c(=O)cc(C(F)(F)F)c2C#N)no1	1%	2%	-1%	-16%	i	i
COc1ccc(N(CC(=O)NC2CCCC2)C(=O)Cn2nnc(-c3ccc(C)cc3)n2)cc1	-1%[38.3 µM]	1%	-5%	-4%	i	16µM*
COc1ccccc1-c1ccnc(-n2ncc(C(=O)NCc3cccnc3)c2C)n1	0%	.	.	.	.	.
CCCc1cc2c(=O)c(-c3nc4ccccc4s3)c(COCC(=O)O)oc2cc1O	4%	23µM*	0%	?	i	i
O=C(/C=C/c1ccc2c(c1)OCO2)NCCSCc1ccc(Cl)cc1	2%	?	-2%	-4%	18µM*	i
O=C(Nc1ccc(N2CCN(C(=O)c3ccco3)CC2)cc1)c1ccc2c(c1)OCO2	11%	-179%[0.0737 µM]	-2%	?	5.8µM*	i
O=C(CSc1cccc[n+]1[O-])c1cc2ccccc2o1	-1%	19%	-4%	13µM*	18µM*	21µM*
CCN(N=O)c1ccc(/C=C2\C=Cc3ccccc32)cc1	2%	.	.	.	i	?
O=C(CSc1nc(-c2cccs2)nc2cc(=O)[nH]n12)Nc1ccccc1	2%	.	.	.	i	i
O=S(=O)(Nc1ccc2c3c(cccc13)CC2)c1ccc(F)cc1	12%	29%	0%	-1%	?	?
O=C(c1ccc(Cl)c(Cl)c1)N1CCC(=O)N([C@H](COCc2ccc(Cl)cc2)Cc2ccccc2)CC1	0%	.	.	.	?	21µM*
COc1ccc(Cl)cc1-n1nnc(-c2nc(-c3ccccc3)no2)c1C	0%	.	.	.	.	.
CCn1c2ccccc2c2cc(NC(=O)c3cccc(OC)c3)ccc21	1%[38.3 µM]	?	-1%	7.9µM*	?	?
Clc1ccc(SCc2csc(N3CCOCC3)n2)cc1	4%	-3%	1%	-7%	i	i
O=C(NCc1cccs1)C1CC(c2ccc(F)cc2)=NO1 (stereo unspecified)	5%	?	-1%	7%	i	i
COc1ccc(-c2onc(C)c2C)cc1S(=O)(=O)Nc1ccc(OC(F)(F)F)cc1	8%	.	.	.	.	.
O=C(NCc1ccccc1)C1=C[C@@H](c2csc3ccccc23)C[C@@H](OCCCCO)O1	-1%	-6%	-1%	14%	5.8µM*	?
CCCCCCN1C2=NCCN2c2ccccc21	4%	-3%	-7%	-7%	i	?
CC(Sc1nnc(CN2CCCC2)n1Cc1ccccc1)C(=O)Nc1ccc(F)cc1 (stereo unspecified)	0%	?	-2%	-1%	i	i
CCOc1ccc(S(=O)(=O)N2CCN(C(=O)c3cc4c(s3)CCCC4)CC2)cc1	4%	10%	-1%	8%	12µM*	3.3µM*
CC(C)CC(=O)Nc1cccc(-c2cn3cccnc3n2)c1	-1%	.	.	.	i	i
CCOC(=O)c1c(C)c(C(=O)NCc2ccc3c(c2)OCO3)c(C)n1C	-2%[38.3 µM]	1%	5%	0%	i	18µM*
COc1ccc(NC(=O)CCn2c(-c3ccc(F)cc3)cc(C(C)=O)c2C)c(OC)c1	0%	.	.	.	i	i
Cc1ccc(-n2c(-c3ccco3)nc3nc4ccccc4nc32)cc1	3%	?	5%	1µM*	i	i
COc1ccccc1Nc1nnc(SCc2nnc(-c3cc(OC)c(OC)c(OC)c3)o2)s1	1%	21µM*	0%	?	i	?
SMILES	PINK1 expr mod	MCF10A rereplic	TSG101-PTAP inh	SW480 rerep	KB-3-1 tox	KB-V1 MDR tox
CCc1ccc(CN(Cc2ccco2)c2cnc(S(C)(=O)=O)nc2C(=O)Nc2cccc(C)c2)cc1	1%	.	.	.	i	i
CC(=O)c1cnc(-c2cccc(Cl)c2)s1	3%	2.1µM*	0%	-38%	i	?
COc1ccc2oc(-c3ccccc3[N+](=O)[O-])cc(=O)c2c1	2%	6.5µM*	0%	8.2µM*	?	5.8µM*
CCc1ccc(NC(=O)CSc2nc3ccccc3nc2N2CCCCC2)cc1	1%	10µM*	-1%	2%	i	?
Cc1cc(NC(=O)CSc2nc3c(cc2C#N)CCCC3)no1	16%	?	-2%	21%	i	?
CCOC(=O)c1c(C)nc(C)c(C(=O)OCC)c1-c1ccc(O)c(OC)c1	0%	?	1%	3.7µM*	i	i
COc1ccc(-c2ccc(=O)[nH]n2)cc1	-8%[38.3 µM]	3%	.	-2%	i	1.8µM*
COc1ccc(/C=C(\C#N)C(=O)NC(C)c2ccccc2)cc1O (stereo unspecified)	3%	7%	1%	-5%	i	i
Cc1ccccc1-n1nc2c(c1NC(=O)C1CCCC1)CS(=O)(=O)C2	2%	18µM*	0%	-1%	i	i
CN(C)c1ccc(/C=C/c2cc[n+](C)c3ccc4ccccc4c23)cc1	4.5µM*	.	.	.	0.92µM*	?
CCCCn1c(=O)nc2n(-c3ccccc3C)c3ccccc3cc-2c1=O	4%	1%	-4%	?	i	10µM*
COc1ccc(NC(=O)N2CC[C@@]3(CCCN(C(=O)c4ccco4)C3)C2)cc1	0%	.	.	.	.	.
COc1ccccc1-c1ccnc(-n2ncc(C(=O)NCc3ccncc3)c2C)n1	6%	.	.	.	.	.
CC(C)CCNC(=O)c1ccc2c(c1)N(Cc1ccccc1F)C(=O)c1ccccc1S2(=O)=O	-1%	.	.	.	i	i
